In PubChem BioAssay:
Several values for one entry are separate records, joined by “and”; a condition that tells them apart may be missing. Equal entries are not always repeated. Inconclusive results are not listed. Some structures have more than one record in an assay (separate samples or runs), and their calls can disagree. Activity calls are given as the source filed them. Unless noted, no cut-off is given here; in the data, nearly all actives have AC50 up to about 26 µM.

Legend:
[1] = liver-stage malaria parasite load reduction – cell-based, known kinase inhibitor set, luminescence, hepatoma host viability (AID 624392; call rule not given here;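 note: infected cells incubated roughly two days before readout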); conditions: Plasmodium liver stage in hepatoma cells, luciferase luminescence, concentration not given here; liver cell % of control: measured here: host liver cell viability; parasite % of control: stronger effect = lower value
[2] = viability loss in pontine glioma line – cell-based, SU-DIPG-IV, MIPE4.0, CellTiter-Glo, qHTS, dose response (AID 1347063; cut-off not given, nearly all actives have AC50 up to about 30 µM;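 note: compound exposure lasted 48 hours before the viability readout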); conditions: CellTiter-Glo ATP luminescence
[3] = viability loss in pontine glioma line – cell-based, SU-DIPG-XIII, MIPE5.0, CellTiter-Glo, qHTS, dose response (AID 1347064; cut-off not given, nearly all actives have AC50 up to about 23 µM;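 for AC50: cells exposed to compound for 48 hours before the viability read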); conditions: CellTiter-Glo ATP luminescence
[4] = viability loss in pontine glioma line – cell-based, SU-DIPG-XXV, MIPE5.0, CellTiter-Glo, qHTS, dose response (AID 1347065); conditions: CellTiter-Glo ATP luminescence;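 note: cells exposed to compound for 48 hours before ATP readout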
[5] = JHH-DIPG-1 glioma cell viability, MIPE5.0 library, CellTiter-Glo luminescence, qHTS (AID 1347067); conditions: JHH-DIPG-1 glioma viability, CellTiter-Glo ATP luminescence;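 note: cells exposed to compound for 48 hours before readout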
[6] = viability loss with induced miR-34 in A549 – imaging, A549 dox-inducible miR-34, nuclei and caspase counts, primary screen (AID 1347080;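 active = compounds whose cell count with miR-34 switched on is under 0.7 times the count with it off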); conditions: A549 miR-34 inducible, Hoechst nuclei count, 48 h
[7] = compounds altering HSF1 focus formation in cells – imaging, Selleck Cancer Library (AID 1347162; in the data active = plate-normalised HSF1 focus index below about 0.46); conditions: human cells, HSF1 nuclear foci imaging, at 10 µM; SSMD: measured here: HSF1 foci SSMD mean; cell count: measured here: cell number; plate-normalised HSF1 focus index: stronger effect = lower value
[8] = MELAS cybrid and Rieske KO viability enhancers – cell-based, MELAS cybrids, Rieske KO mouse fibroblasts, CellTiter-Glo, primary screen (AID 1508586;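 active = mean z-score across replicates of 1.96 or higher in either the MELAS or the Rieske mutant cell line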;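 note: z relative to plate mean and SD of compound and empty wells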); conditions: low glucose
[9] = drug combination growth inhibition, ovarian cancer – cell-based, oncology-focused library, rucaparib conditional, profiling panel (AID 1508598;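 active = normalized viability below 100% at a tested concentration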); conditions: patient-derived ovarian cancer cells, CellTiter-Glo viability, 144 h, stronger effect = lower value
[10] = growth inhibition of DIPG cells – cell-based, MIPE4.0 library, CellTiter-Glo luminescence, qHTS (AID 1347066; cut-off not given, nearly all actives have AC50 up to about 30 µM;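 note: cells exposed to compound for 48 hours before readout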); conditions: SU-DIPG-VI viability, CellTiter-Glo ATP luminescence
[11] = growth inhibition of DIPG cells – cell-based, MIPE5.0 library, qHTS (AID 1347068; cut-off not given, nearly all actives have IC50 up to about 30 µM;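 for IC50: cells exposed to compound for 48 hours before viability readout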); conditions: SU-DIPG-XXV viability
[12] = P. berghei load reduction in hepatocytes – cell-based, HepG2, luciferase luminescence, HepG2 viability, primary screen (AID 624349; in the data active = parasite load remaining mostly below about 12%, no sharp cut-off; inactive = mostly above about 10%;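 note: 100% = mean of DMSO negative control wells on the same plate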); conditions: P. berghei liver stage in HepG2, luciferase luminescence, concentration not given here; parasite load remaining: stronger effect = lower value; viability: measured here: HepG2 viability without parasites
[13] = stronger effect = lower value, cell number ratio, induced over uninduced
[14] = measured here: relative caspase fold change +Dox/-Dox
[15] = measured here: total cells with miR-34 induction, stronger effect = lower value
[16] = measured here: total cells without miR-34 induction
[17] = MELAS cybrid survival, CellTiter-Glo 48 h, stronger effect = higher value
[18] = Rieske KO mouse fibroblast survival, CellTiter-Glo 72 h

With Cc1nc(N)sc1-c1ccnc(Nc2ccc(N3CCOCC3)cc2)n1 the liver cell % of control [1] was 72.4% and 73.5% and 98.2%, the parasite % of control [1] was 0.414% (inactive) and 0.47% (inactive) and 0.326% (active) and the AC50 [2] was 20.9 µM (active). For the same compound, the AC50 [3] was 5.9 µM (active), the AC50 [4] was 2.63 µM (active) and the AC50 [5] was 14.8 µM (active). The fold change [6, 13] was 0.855 (inactive), the fold change [6, 14] was 1.29 and the cell count [6, 15] was 1260. It also gave a cell count [6, 16] of 1470, an SSMD [7] of 3.31 and a cell count [7] of 7110. The plate-normalised HSF1 focus index [7] was 1.12 (inactive), the z-score [8, 17] was 1.86 (inactive) and the z-score [8, 18] was -0.218. The viability ([9]; at 0.000305 µM, OCI-C5x cells, with rucaparib 10 µM, 100% = cells with rucaparib alone) was 109% (inactive), the viability ([9]; at 0.000305 µM, OCI-C5x cells, without rucaparib) was 111% (inactive) and the viability ([9]; at 0.000305 µM, OCI-P5x cells, with rucaparib 20 µM, 100% = cells with rucaparib alone) was 125% (inactive). For the same compound, the viability ([9]; at 0.000305 µM, OCI-P5x cells, without rucaparib) was 120% (inactive), the viability ([9]; at 0.00122 µM, OCI-C5x cells, with rucaparib 10 µM, 100% = cells with rucaparib alone) was 110% (inactive) and the viability ([9]; at 0.00122 µM, OCI-C5x cells, without rucaparib) was 112% (inactive). The viability ([9]; at 0.00122 µM, OCI-P5x cells, with rucaparib 20 µM, 100% = cells with rucaparib alone) was 115% (inactive), the viability ([9]; at 0.00122 µM, OCI-P5x cells, without rucaparib) was 120% (inactive) and the viability ([9]; at 0.00488 µM, OCI-C5x cells, with rucaparib 10 µM, 100% = cells with rucaparib alone) was 104% (inactive). For the same compound, the viability ([9]; at 0.00488 µM, OCI-C5x cells, without rucaparib) was 112% (inactive), the viability ([9]; at 0.00488 µM, OCI-P5x cells, with rucaparib 20 µM, 100% = cells with rucaparib alone) was 117% (inactive) and the viability ([9]; at 0.00488 µM, OCI-P5x cells, without rucaparib) was 124% (inactive). The viability ([9]; at 0.0195 µM, OCI-C5x cells, with rucaparib 10 µM, 100% = cells with rucaparib alone) was 104% (inactive), the viability ([9]; at 0.0195 µM, OCI-C5x cells, without rucaparib) was 95.4% (active) and the viability ([9]; at 0.0195 µM, OCI-P5x cells, with rucaparib 20 µM, 100% = cells with rucaparib alone) was 116% (inactive). For the same compound, the viability ([9]; at 0.0195 µM, OCI-P5x cells, without rucaparib) was 113% (inactive), the viability ([9]; at 0.0781 µM, OCI-C5x cells, with rucaparib 10 µM, 100% = cells with rucaparib alone) was 109% (inactive) and the viability ([9]; at 0.0781 µM, OCI-C5x cells, without rucaparib) was 108% (inactive). For the same compound, the viability ([9]; at 0.0781 µM, OCI-P5x cells, with rucaparib 20 µM, 100% = cells with rucaparib alone) was 115% (inactive), the viability ([9]; at 0.0781 µM, OCI-P5x cells, without rucaparib) was 115% (inactive) and the viability ([9]; at 0.313 µM, OCI-C5x cells, with rucaparib 10 µM, 100% = cells with rucaparib alone) was 109% (inactive). For the same compound, the viability ([9]; at 0.313 µM, OCI-C5x cells, without rucaparib) was 110% (inactive), the viability ([9]; at 0.313 µM, OCI-P5x cells, with rucaparib 20 µM, 100% = cells with rucaparib alone) was 116% (inactive) and the viability ([9]; at 0.313 µM, OCI-P5x cells, without rucaparib) was 113% (inactive). For the same compound, the viability ([9]; at 1.25 µM, OCI-C5x cells, with rucaparib 10 µM, 100% = cells with rucaparib alone) was 101% (inactive), the viability ([9]; at 1.25 µM, OCI-C5x cells, without rucaparib) was 113% (inactive) and the viability ([9]; at 1.25 µM, OCI-P5x cells, with rucaparib 20 µM, 100% = cells with rucaparib alone) was 113% (inactive). For the same compound, the viability ([9]; at 1.25 µM, OCI-P5x cells, without rucaparib) was 111% (inactive), the viability ([9]; at 5 µM, OCI-C5x cells, with rucaparib 10 µM, 100% = cells with rucaparib alone) was 107% (inactive) and the viability ([9]; at 5 µM, OCI-C5x cells, without rucaparib) was 108% (inactive). For the same compound, the viability ([9]; at 5 µM, OCI-P5x cells, with rucaparib 20 µM, 100% = cells with rucaparib alone) was 97% (active) and the viability ([9]; at 5 µM, OCI-P5x cells, without rucaparib) was 102% (inactive).
For CNC(=O)[C@H](CC1=CN=C2C=CCC=C12)NC(=O)[C@@H](CC(=O)NO)CC(C)C, the AC50 [2] was 0.0372 µM (active) and the AC50 [10] was 0.0332 µM (active).
For C=Cc1cc(O)cc2nc(-c3ccc(O)c(F)c3)oc12, the outcome [3] was “inactive”, the outcome [4] was “inactive” and the outcome [5] was “inactive”. The outcome [11] was “inactive”.
With CC(C)C(N)C(=O)OCC(CO)OCn1cnc2c(=O)[nH]c(N)nc21 (stereo not given) the outcome [3] was “inactive”, the outcome [4] was “inactive” and the outcome [5] was “inactive”. For the same compound, the outcome [11] was “inactive”.
In the case of O=C(Cc1cccc(OC(F)(F)F)c1)Nc1ccc(CCCCc2nnc(NC(=O)Cc3ccccn3)s2)nn1, the AC50 [3] is reported as 13.2 µM (active), the AC50 [4] is reported as 14.8 µM (active) and the AC50 [5] is reported as 20.9 µM (active). For the same compound, the outcome [11] was “inactive”.
With NC(=S)N/N=C/c1ncccc1N the AC50 [3] was 11.8 µM (active), the AC50 [4] was 16.6 µM (active) and the AC50 [5] was 14.8 µM (active).
With OC(c1ccc(-c2ccc(CN3CCN(Cc4ccncc4)CC3)cc2)c(F)c1)(C(F)(F)F)C(F)(F)F the outcome [3] was “inactive”, the outcome [4] was “inactive” and the outcome [5] was “inactive”. The outcome [11] was “inactive”.
For COC1(c2sc3c(N4CCOCC4)nc(-c4cnc(N)nc4)nc3c2C)COC1, the AC50 [3] was 0.661 µM (active), the AC50 [4] was 0.132 µM (active) and the AC50 [5] was 0.525 µM (active). For the same compound, the IC50 [11] was 1.18 µM (active).
With COc1ccc(-n2cnc3cc(C(=O)N4CCCCC4)ccc32)cc1 the outcome [3] was “inactive”, the outcome [4] was “inactive” and the outcome [5] was “inactive”. The outcome [11] was “inactive”.
In the case of CCN1C(=O)CNc2ncc(-c3ccc(-c4ncn[nH]4)nc3C)nc21, the AC50 [3] is reported as 4.17 µM (active), the AC50 [4] is reported as 1.48 µM (active) and the AC50 [5] is reported as 5.9 µM (active). For the same compound, the IC50 [11] was 8.33 µM (active).
In the case of CCCCOC(=O)NS(=O)(=O)c1sc(CC(C)C)cc1-c1ccc(Cn2ccnc2)cc1, the outcome [3] is reported as “inactive”, the AC50 [4] is reported as 20.9 µM (active) and the AC50 [5] is reported as 20.9 µM (active). The outcome [11] was “inactive”.
For O=C1OC(COc2ccccc2[N+](=O)[O-])CC1Cc1ccccc1 (stereo not given), the outcome [3] was “inactive”, the outcome [4] was “inactive” and the outcome [5] was “inactive”. The outcome [11] was “inactive”.
With C=CC(=O)Nc1cccc(Sc2nc(Nc3ccc(N4CCN(C)CC4)cc3)ncc2Cl)c1 the AC50 [3] was 2.09 µM (active), the AC50 [4] was 1.48 µM (active) and the AC50 [5] was 4.17 µM (active). The IC50 [11] was 1.66 µM (active), the fold change [6, 13] was 0.881 (inactive) and the fold change [6, 14] was 1.05. The cell count [6, 15] was 4990, the cell count [6, 16] was 5660 and the z-score [8, 17] was -0.417 (inactive). For the same compound, the z-score [8, 18] was 0.935.
In the case of NC(=O)c1cccc(-c2cc(Nc3ccc(OC(F)(F)F)cc3)ncn2)c1, the parasite load remaining [12] is reported as 33% (inactive), the viability [12] is reported as 100% and the AC50 [3] is reported as 20.9 µM (active). For the same compound, the AC50 [4] was 20.9 µM (active), the outcome [10] was “inactive” and the AC50 [5] was 20.9 µM (active). For the same compound, the IC50 [11] was 18.6 µM (active), the fold change [6, 13] was 0.899 (inactive) and the fold change [6, 14] was 1.65. The cell count [6, 15] was 7160, the cell count [6, 16] was 7960 and the z-score [8, 17] was -0.11 (inactive). It also gave a z-score [8, 18] of -0.362.
With Cc1ccc(S(=O)(=O)Nc2cc(C(F)(F)F)ccc2C(=O)Nc2nc(-c3ccccc3)cs2)cc1 the AC50 [3] was 4.17 µM (active), the AC50 [4] was 3.72 µM (active) and the AC50 [5] was 3.32 µM (active). For the same compound, the IC50 [11] was 4.68 µM (active).
For CC1(C)CCC2(CC1)N[C@@H](C(=O)N[C@@H]1CC[C@@H](C(N)=O)OC1)[C@H](c1ccnc(Cl)c1F)[C@]21C(=O)Nc2cc(Cl)ccc21, the AC50 [3] was 16 µM (active), the AC50 [4] was 16 µM (active) and the AC50 [5] was 20.1 µM (active). The outcome [11] was “inactive”.
With COc1cc(OCc2cccc(-c3ccccc3)c2C)cc(OC)c1CN1CCCC[C@H]1C(=O)O the outcome [3] was “inactive” and the AC50 [4] was 20.9 µM (active).
For CN(C)N(C)C(=O)[C@@]1(Cc2ccccc2)CCCN(C(=O)[C@@H](Cc2c[nH]c3ccccc23)NC(=O)C(C)(C)N)C1, the outcome [3] was “inactive”, the outcome [4] was “inactive” and the outcome [5] was “inactive”. The outcome [11] was “inactive”.
In the case of Cc1c(C(=O)N2CCOc3ccc(-c4ccc(N)nc4)cc3C2)ccc(S(C)(=O)=O)c1F, the AC50 [3] is reported as 2.95 µM (active) and the AC50 [4] is reported as 4.17 µM (active).
With CC(C)n1c(=O)cc(N[C@@H](C)c2ccccc2)[nH]c1=O the AC50 [3] was 9.34 µM (active), the AC50 [4] was 10.5 µM (active) and the AC50 [5] was 14.8 µM (active). The outcome [11] was “inactive”.
For CC1(C(=O)O)CCC2(C)CCC3(C)C(=CC(=O)C4C5(C)CCC(OC6OC(C(=O)O)C(O)C(O)C6OC6OC(C(=O)O)C(O)C(O)C6O)C(C)(C)C5CCC43C)C2C1 (stereo not given), the outcome [3] was “inactive”, the outcome [4] was “inactive” and the outcome [5] was “inactive”. For the same compound, the outcome [11] was “inactive”.
